According to PubChem BioAssay (NCI):
This is part of a sample that, as a whole, favours compounds with a hit. Of some 79,000 tested, about 15% had one in any assay. Cut-off read from the data, not from the text of the source: active = growth inhibition above about 70%; inactive = the rest.

What was measured:
[1] = NCI Yeast Anticancer Drug Screen. Data for the rad50 strain (AID 155);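 note: 0% = growth of vehicle-only cultures of the same strain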; conditions: S. cerevisiae rad50 strain growth inhibition; at 50.0 µM; stronger effect = higher value
Outline: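 Cells are treated with compound, grown, and their growth is then scored against vehicle-only cultures of the same repair-deficient yeast strain.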

[2] = NCI Yeast Anticancer Drug Screen. Data for the mec2-1 strain (AID 157); conditions: S. cerevisiae mec2-1 strain, at 50.0 µM, stronger effect = higher value
Outline: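 mec2-1 yeast strain, carrying an alteration in DNA damage repair or cell cycle control, was exposed to compounds; growth inhibition was measured relative to vehicle-treated controls.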

[3] = NCI Yeast Anticancer Drug Screen. Data for the sgs1 mgt1 strain (AID 161);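 note: 0% = growth of cultures given vehicle only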; conditions: S. cerevisiae sgs1 mgt1 strain, at 50.0 µM, stronger effect = higher value
Outline: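 This yeast growth screen uses a strain with defined DNA-repair lesions; compound-treated growth is compared with vehicle-treated growth.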

[4] = NCI Yeast Anticancer Drug Screen. Data for the cln2 rad14 strain (AID 165);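 note: 0% = growth equal to vehicle treated cultures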; conditions: S. cerevisiae cln2 rad14 strain, at 50.0 µM, stronger effect = higher value
Outline: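 Yeast carrying cln2 and rad14 alterations (cell cycle control and DNA damage repair) were exposed to compounds. Growth inhibition was measured against vehicle-treated controls.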

[5] = NCI Yeast Anticancer Drug Screen. Data for the bub3 strain (AID 167); conditions: S. cerevisiae bub3 mutant strain, at 50.0 µM, stronger effect = higher value
Outline: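 Part of a panel of yeast mutants defective in DNA damage repair or cell cycle regulation. Each strain is grown with compound, and inhibition is calculated relative to solvent-treated cultures.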

[6] = NCI Yeast Anticancer Drug Screen. Data for the mlh1 rad18 strain (AID 175); conditions: S. cerevisiae mlh1 rad18 strain growth inhibition; at 50.0 µM; stronger effect = higher value
Outline: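 Growth inhibition of the yeast strain was measured after compound exposure and expressed relative to vehicle-treated controls. The strain carries defined defects in DNA damage repair.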

Measured: growth inhibition

CCOC(=O)Cc1csc2[n+]1C(=O)/C(=C/c1cccc(OC)c1O)S2
inactive: [1] 45.1% | [2] 9.8% | [3] 53.4% | [4] -10.2% | [5] 13.3% | [6] 38.2%

CC(C)(C)C(=O)/C=C/c1ccc(Oc2ccccc2)cc1
inactive: [1] 27.8% | [2] -28.7% | [3] 4.05% | [4] -15.6% | [5] -19.8% | [6] -20.8%

CC(C)CC(NC(=O)OC(C)(C)C)C(=O)NC(Cc1c[nH]c2ccccc12)C(=O)NN (stereo unspecified)
inactive: [1] 37.8% | [2] 14.2% | [3] 29.4% | [4] 32.3% | [5] 0.75% | [6] 27.7%

CCN(CC)CCN1C(=O)NC2(CCCCC2)C1=O
inactive: [1] 19.5% | [2] -0.8% | [3] 18.8% | [4] 16% | [5] 10.6% | [6] 20.8%

OCC#C[C@@H]1CC[C@H]1C#CCO
inactive: [1] 7.3% | [2] -3.3% | [3] 6.3% | [4] 2.3% | [5] 2.6% | [6] -6%

Cc1cccc(NC(=O)c2c(Cl)c(Cl)c(Cl)c(Cl)c2C(=O)O)c1C
inactive: [1] 9.8% | [2] 2% | [3] 2.6% | [4] -35.5% | [5] 5.8% | [6] 8.95%

CC(=O)OC(CCN(C)C)c1ccccc1 (stereo unspecified)
inactive: [1] -1.35% | [2] -7.5% | [3] 0.6% | [4] -34.1% | [5] 24% | [6] -5.45%

O=C(OCC1C2CCC(C2)C1c1ccccc1)c1ccc([N+](=O)[O-])cc1 (stereo unspecified)
inactive: [1] 1.4% | [2] 8.5% | [3] -2% | [4] -22.7% | [5] -2.75% | [6] 10.5%

Cc1ccc2ccccc2c1[N+](=O)[O-]
inactive: [1] 43.5% | [2] 5% | [3] 37.3% | [4] 17.1% | [5] 21.6% | [6] 36.5%

[O-]c1csc2n(-c3ccccc3)c3ccccc3[n+]12
inactive: [1] 4.95% | [2] -16% | [3] 1.85% | [4] 28.4% | [5] -4.65% | [6] 6.65%

CC(C)c1ccc(C(C)(C)O)cc1
inactive: [1] 4.75% | [2] 15.7% | [3] -19.8% | [4] -7.8% | [5] -6.8% | [6] -17.6%

CN(C)COC(=S)SCC(=O)O
inactive: [1] 8.4% | [2] -0.85% | [3] 2.6% | [4] -26.6% | [5] -3.05% | [6] -1.9%

CCN(CC)CCSc1ccnc2cc(Cl)ccc12
inactive: [1] 16.3% | [2] 23.1% | [3] 52.8% | [4] 47.5% | [5] 36% | [6] 21.8%

COC(=O)CC1(O)C=CCCC1c1ccccc1 (stereo unspecified)
inactive: [1] -23.2% | [2] -7.6% | [3] 2.35% | [4] 0.3% | [5] -7.5% | [6] -35%

CS(=O)c1ccc(C(F)(F)F)cc1C(=O)O (stereo unspecified)
inactive: [1] -3.3% | [2] 9.95% | [3] 9.7% | [4] -24.4% | [5] -20.5% | [6] 9.85%

CCOC(=O)c1cc(NC(C)=O)c(C)n1C
inactive: [1] -5.4% | [2] 8.6% | [3] -3.45% | [4] -26.6% | [5] 11.1% | [6] 16.4%

Nc1nc(N)c2c(n1)CCC(CNc1ccc(C(=O)NC(CCC(=O)O)C(=O)O)cc1)C2 (stereo unspecified)
inactive: [1] 23.6% | [2] 30.6% | [3] 38.3% | [4] 40.2% | [5] -3.8% | [6] 29.7%

Cc1csnn1
inactive: [1] -12.7% | [2] -17.9% | [3] 8.5% | [4] -1.4% | [5] -1.6% | [6] -21.6%

Cc1nc(C#N)c(=N)n(CCCO)c1-c1ccccc1
inactive: [1] 7.2% | [2] -8.45% | [3] 10.3% | [4] -28.5% | [5] 16.4% | [6] 5.15%

COc1ccc(OCC(C)(C)O)cc1
inactive: [1] -12.6% | [2] -0.4% | [3] 5.6% | [4] 0.2% | [5] -11.2% | [6] -2.55%

N/C=N/OC(=O)c1ccccc1
inactive: [1] 11.5% | [2] 14.4% | [3] 11.8% | [4] 4.7% | [5] 0.5% | [6] 8.25%
